Results published in PubChem BioAssay (NCI).
This is part of a sample that, as a whole, favours compounds with a hit. Of some 83,000 tested, about 20% had one in any assay.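 Each cell line was grown in a 96-well plate and treated with one concentration of compound for 48 hours. Values below 10 were considered active.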 A number with no mark means an inactive call. Active and inactive are the calls of the source.

System: HL-60(TB) leukemia
Assay: NCI-60 one-dose screen, 48 h (100 = growth as untreated, 0 = no growth, -100 = all killed)
Details: 10 µM unless noted

SMILES | growth
COc1ccc(-c2nc(SCC(C)C)nc(Nc3ccc(C)cc3)c2C#N)cc1 | 92.3%
O=C(Nc1nc(-c2ccc(Cl)cc2)cs1)c1cc(O)c(O)c(O)c1 | 10.4%
Cc1ccc2nc(/C=C/c3ccc(N(C)C)cc3)cc(C)c2c1 | 15.2%
N#Cc1ccc([N+](=O)[O-])o1 | 108%
O=C1c2ccccc2C(=O)c2c1ccc1c(=O)n(-c3ccccc3C(F)(F)F)nnc21 | -42% (active)
COc1cc(Nc2cc(C)nc(N3CCN(c4ccnc5cc(Cl)ccc45)CC3)n2)cc(OC)c1 | -6.44% (active)
COc1ccc(-c2cc(-c3cccc(Cl)c3)c(C#N)c(=O)[nH]2)c(OC)c1 | 95.6%
NC(=O)c1ncn([C@@H]2O[C@H](CO)[C@@H](O)[C@H]2O)n1 | 109%
CC(=O)n1nc(C(=O)OC(C)(C)c2ccccc2)c2ccccc21 | 97.5%
CCCCCS(=O)(=O)Nc1ccc(C(=O)O)cc1 | 101%
COc1cc(OC)c(/C=C/S(=O)(=O)Cc2ccc(OC)c(NCC(=O)O)c2)c(OC)c1 | -32% (active)
S=c1nn[nH]n1C1CCCCC1 | 79.8%
O=c1c2c3c(sc2n2c(-c4cc(-c5ccccc5)nn4-c4ccccc4)nnc2n1Cc1ccccc1)CCCC3 | 50.7%
Cc1cc(Nc2cc(N3CCN(C)CC3)nc(Sc3ccc(NC(=O)C4CC4)cc3)n2)n[nH]1 | 11.2%
COc1ccc(/C=N\NC(=O)c2ccncc2)cc1O | 97.9%
